# Laboratory results taken from PubChem BioAssay AID1159580 (chemical genetic matrix, 2015).
# The campaign covered roughly 5,500 compounds. About 2,000 (36%) were called active. Another 18% or so got no clear call; they are omitted. The list shows a part of the results. Unmarked numbers belong to inactive results. Cut-off read from the data, not from the text of the source: active = normalized growth mostly below about 0.91 (no sharp cut-off); inconclusive = no clear call, values can overlap the other calls; inactive = mostly above about 0.92.
# Experiment: chemical genetic growth profiling, strain panel (AID 1159580);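 note: tested at 20 µM; growth read once vehicle control cultures reached saturation at 30 °C; 1 = growth at the plate median or of vehicle wells; lower values mean less growth of the strain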
# Conditions: growth OD
smiles,measurement,setting,value
CC1=C2CCC3C(CC[C@]4(C)C(=O)CCC34)[C@@]2(C)CCC1=O (some centres not stated),normalized growth,"S. cerevisiae deletion strains, locus YJR075W, strain HOC1, stronger effect = lower value",0.968
same,normalized growth,"S. cerevisiae deletion strains, locus YKL009W, strain mrt4, stronger effect = lower value",0.948
same,normalized growth,"S. cerevisiae deletion strains, locus YKL068W, stronger effect = lower value",0.985
same,normalized growth,"S. cerevisiae deletion strains, locus YKL085W, strain MDH1 (second series), stronger effect = lower value",0.983
same,normalized growth,"S. cerevisiae deletion strains, locus YKL085W, strain MDH1, stronger effect = lower value",0.983
same,normalized growth,"S. cerevisiae deletion strains, locus YKL160W, strain elf1, stronger effect = lower value",0.936
same,normalized growth,"S. cerevisiae deletion strains, locus YKL190W, strain CNB1, stronger effect = lower value",0.98
same,normalized growth,"S. cerevisiae deletion strains, locus YKR001C, strain vps1, stronger effect = lower value",0.9
same,normalized growth,"S. cerevisiae deletion strains, locus YKR026C, strain gcn3, stronger effect = lower value",0.998
same,normalized growth,"S. cerevisiae deletion strains, locus YKR091W, strain srl3, stronger effect = lower value",0.985
same,normalized growth,"S. cerevisiae deletion strains, locus YLL001W, strain dnm1, stronger effect = lower value",0.937
same,normalized growth,"S. cerevisiae deletion strains, locus YLL026W, stronger effect = lower value",0.994
same,normalized growth,"S. cerevisiae deletion strains, locus YLL041C, strain sdh2, stronger effect = lower value",0.984
same,normalized growth,"S. cerevisiae deletion strains, locus YLR027C, strain aat2, stronger effect = lower value",0.948
same,normalized growth,"S. cerevisiae deletion strains, locus YLR039C, strain RIC1, stronger effect = lower value",0.587 (active)
same,normalized growth,"S. cerevisiae deletion strains, locus YLR058C, strain SHM2, stronger effect = lower value",0.976
same,normalized growth,"S. cerevisiae deletion strains, locus YLR102C, strain apc9, stronger effect = lower value",0.977
same,normalized growth,"S. cerevisiae deletion strains, locus YLR113W, strain HOG1, stronger effect = lower value",0.974
same,normalized growth,"S. cerevisiae deletion strains, locus YLR221C, strain rsa3, stronger effect = lower value",0.994
same,normalized growth,"S. cerevisiae deletion strains, locus YLR258W, strain gsy2, stronger effect = lower value",0.959
same,normalized growth,"S. cerevisiae deletion strains, locus YLR262C, strain YPT6 (second series), stronger effect = lower value",0.655 (active)
same,normalized growth,"S. cerevisiae deletion strains, locus YLR262C, strain YPT6, stronger effect = lower value",0.613
same,normalized growth,"S. cerevisiae deletion strains, locus YLR268W, strain sec22, stronger effect = lower value",1.02
same,normalized growth,"S. cerevisiae deletion strains, locus YLR320W, strain mms22, stronger effect = lower value",0.94
same,normalized growth,"S. cerevisiae deletion strains, locus YLR330W, strain CHS5, stronger effect = lower value",0.982
same,normalized growth,"S. cerevisiae deletion strains, locus YLR342W, strain FKS1 (second series), stronger effect = lower value",0.811
same,normalized growth,"S. cerevisiae deletion strains, locus YLR342W, strain FKS1, stronger effect = lower value",0.951
same,normalized growth,"S. cerevisiae deletion strains, locus YLR357W, strain rsc2, stronger effect = lower value",1.01
same,normalized growth,"S. cerevisiae deletion strains, locus YLR370C, strain arc18, stronger effect = lower value",0.986
same,normalized growth,"S. cerevisiae deletion strains, locus YLR371W, strain rom2, stronger effect = lower value",0.983
same,normalized growth,"S. cerevisiae deletion strains, locus YLR384C, strain iki3, stronger effect = lower value",0.983
same,normalized growth,"S. cerevisiae deletion strains, locus YLR418C, strain cdc73, stronger effect = lower value",0.771 (active)
same,normalized growth,"S. cerevisiae deletion strains, locus YML016C, strain PPZ1, stronger effect = lower value",0.965
same,normalized growth,"S. cerevisiae deletion strains, locus YML032C, strain rad52, stronger effect = lower value",0.966
same,normalized growth,"S. cerevisiae deletion strains, locus YML120C, strain ndi1, stronger effect = lower value",0.955
same,normalized growth,"S. cerevisiae deletion strains, locus YML124C, strain tub3, stronger effect = lower value",0.969
same,normalized growth,"S. cerevisiae deletion strains, locus YMR058W, strain fet3, stronger effect = lower value",0.976
same,normalized growth,"S. cerevisiae deletion strains, locus YMR078C, strain ctf18, stronger effect = lower value",0.953
same,normalized growth,"S. cerevisiae deletion strains, locus YMR125W, strain sto1, stronger effect = lower value",0.993
same,normalized growth,"S. cerevisiae deletion strains, locus YMR129W, stronger effect = lower value",0.993
same,normalized growth,"S. cerevisiae deletion strains, locus YMR205C, strain PFK2, stronger effect = lower value",0.9
same,normalized growth,"S. cerevisiae deletion strains, locus YMR223W, strain ubp8, stronger effect = lower value",0.9 (active)
same,normalized growth,"S. cerevisiae deletion strains, locus YMR231W, strain pep5, stronger effect = lower value",0.976
same,normalized growth,"S. cerevisiae deletion strains, locus YMR263W, strain SAP30, stronger effect = lower value",0.971
same,normalized growth,"S. cerevisiae deletion strains, locus YMR307W, strain GAS1, stronger effect = lower value",0.759
same,normalized growth,"S. cerevisiae deletion strains, locus YNL067W, strain RPL9B, stronger effect = lower value",0.987
same,normalized growth,"S. cerevisiae deletion strains, locus YNL071W, strain lat1, stronger effect = lower value",0.863 (active)
same,normalized growth,"S. cerevisiae deletion strains, locus YNL128W, strain TEP1, stronger effect = lower value",0.99
same,normalized growth,"S. cerevisiae deletion strains, locus YNL153C, strain GIM3, stronger effect = lower value",0.99
same,normalized growth,"S. cerevisiae deletion strains, locus YNL183C, strain NPR1, stronger effect = lower value",0.839
same,normalized growth,"S. cerevisiae deletion strains, locus YNL209W, strain ssb2, stronger effect = lower value",0.962
same,normalized growth,"S. cerevisiae deletion strains, locus YNL233W, strain BNI4, stronger effect = lower value",0.962
same,normalized growth,"S. cerevisiae deletion strains, locus YNL248C, strain rpa49, stronger effect = lower value",1.01
same,normalized growth,"S. cerevisiae deletion strains, locus YNL250W, strain rad50, stronger effect = lower value",0.951
same,normalized growth,"S. cerevisiae deletion strains, locus YNL271C, strain bni1, stronger effect = lower value",0.957
same,normalized growth,"S. cerevisiae deletion strains, locus YNL298W, strain CLA4, stronger effect = lower value",0.929
same,normalized growth,"S. cerevisiae deletion strains, locus YNL307C, strain MCK1, stronger effect = lower value",0.695 (active)
same,normalized growth,"S. cerevisiae deletion strains, locus YNL322C, strain KRE1 (second series), stronger effect = lower value",0.986
same,normalized growth,"S. cerevisiae deletion strains, locus YNL322C, strain KRE1, stronger effect = lower value",0.983
same,normalized growth,"S. cerevisiae deletion strains, locus YNR049C, strain mso1, stronger effect = lower value",0.997
same,normalized growth,"S. cerevisiae deletion strains, locus YNR052C, strain pop2, stronger effect = lower value",0.89 (active)
same,normalized growth,"S. cerevisiae deletion strains, locus YOL006C, strain TOP1, stronger effect = lower value",0.729
same,normalized growth,"S. cerevisiae deletion strains, locus YOL012C, strain htz1",1.08
same,normalized growth,"S. cerevisiae deletion strains, locus YOL147C, strain pex11, stronger effect = lower value",0.959
same,normalized growth,"S. cerevisiae deletion strains, locus YOR001W, strain rrp6, stronger effect = lower value",1.01
same,normalized growth,"S. cerevisiae deletion strains, locus YOR061W, strain CKA2, stronger effect = lower value",0.979
same,normalized growth,"S. cerevisiae deletion strains, locus YOR069W, strain VPS5, stronger effect = lower value",0.973
same,normalized growth,"S. cerevisiae deletion strains, locus YOR070C, strain gyp1, stronger effect = lower value",0.959
same,normalized growth,"S. cerevisiae deletion strains, locus YOR080W, strain dia2, stronger effect = lower value",0.995
same,normalized growth,"S. cerevisiae deletion strains, locus YOR083W, strain WHI5, stronger effect = lower value",0.915
same,normalized growth,"S. cerevisiae deletion strains, locus YOR106W, strain vam3, stronger effect = lower value",0.944
same,normalized growth,"S. cerevisiae deletion strains, locus YOR136W, strain idh2, stronger effect = lower value",0.961
same,normalized growth,"S. cerevisiae deletion strains, locus YOR144C, strain elg1, stronger effect = lower value",0.958
same,normalized growth,"S. cerevisiae deletion strains, locus YOR184W, strain ser1, stronger effect = lower value",0.719 (active)
same,normalized growth,"S. cerevisiae deletion strains, locus YOR231W, strain MKK1, stronger effect = lower value",0.955
same,normalized growth,"S. cerevisiae deletion strains, locus YOR265W, strain rbl2, stronger effect = lower value",0.985
same,normalized growth,"S. cerevisiae deletion strains, locus YOR270C, strain vph1, stronger effect = lower value",0.844
same,normalized growth,"S. cerevisiae deletion strains, locus YOR290C, strain snf2, stronger effect = lower value",0.898
same,normalized growth,"S. cerevisiae deletion strains, locus YOR316C, strain cot1, stronger effect = lower value",0.98
same,normalized growth,"S. cerevisiae deletion strains, locus YPL051W, strain arl3, stronger effect = lower value",0.921
same,normalized growth,"S. cerevisiae deletion strains, locus YPL055C, strain LGE1, stronger effect = lower value",0.871
same,normalized growth,"S. cerevisiae deletion strains, locus YPL078C, strain atp4, stronger effect = lower value",0.887 (active)
same,normalized growth,"S. cerevisiae deletion strains, locus YPL106C, strain sse1, stronger effect = lower value",1
same,normalized growth,"S. cerevisiae deletion strains, locus YPL240C, strain hsp82, stronger effect = lower value",0.987
same,normalized growth,"S. cerevisiae deletion strains, locus YPL241C, strain CIN2, stronger effect = lower value",0.986
same,normalized growth,"S. cerevisiae deletion strains, locus YPL256C, strain CLN2, stronger effect = lower value",0.927
same,normalized growth,"S. cerevisiae deletion strains, locus YPR119W, strain clb2, stronger effect = lower value",0.979
same,normalized growth,"S. cerevisiae deletion strains, locus YPR141C, strain kar3, stronger effect = lower value",0.951
same,normalized growth,"S. cerevisiae deletion strains, locus YPR163C, strain tif3, stronger effect = lower value",0.927
same,normalized growth,"S. cerevisiae deletion strains, locus YPR167C, strain met16, stronger effect = lower value",0.972
same,normalized growth,"S. cerevisiae deletion strains, strain wtn01, stronger effect = lower value",0.964
same,normalized growth,"S. cerevisiae strains, strain wild type, stronger effect = lower value",0.942
